Compound activity as filed in PubChem BioAssay.
The list is not random: actives were taken first. Their share in the collection is about 6.5%.
Spn PMK inh: inhibitors of Streptococcus pneumoniae phosphomevalonate kinase | purified PMK, PK/LDH-coupled NADH absorbance 340 nm | inhibition, % at 10 µM | actives 0.49% (n = 65,000);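 active means top-ranked compounds by inhibition in the single 10 µM screen, taking a fixed number of the strongest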;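 further: 0% = full reaction with DMSO carrier and 100% = background rate without enzyme reaction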
NADH enzymes: inhibition of NAD/NADH coupling enzymes, library profiling. coupled PK/LDH NADH assays, four targets. IC50, µM (series often up to 10 µM), for inactives: top-dose inhibition. actives 0.02% (n = 65,000);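 active means single-dose screening hits from any of four coupled enzyme assays that gave an IC50 when retested across doses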;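 further: the DPM-DC format reads NADH fluorescence rather than 340 nm absorbance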
Spn DPM-DC inh: blocks S. pneumoniae diphosphomevalonate decarboxylase | actives 0.49% (n = 65,000) | purified DPM-DC, PK/LDH coupled NADH fluorescence | calls only at 10 µM;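 active means the 320 compounds with the highest percent inhibition in the single-dose primary screen, excluding strongly autofluorescent ones, cut at about 32% in these data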;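 further: kinetic rate of NADH fluorescence loss reporting ADP formed by the decarboxylase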
A340 absorber: absorbance at 340 nm; compound absorbance at 340 nm, fold over control; fold change at 10 µM; 65,000 tested, under 10 active; AID 708;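 active means at 10 µM dose, initial 340 nm absorbance at least 2 fold that of control wells; inactive means change under 2 fold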;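 further: initial absorbance extrapolated from kinetic A340 decline of NADH oxidation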
Spn MK inh: blocks S. pneumoniae mevalonate kinase. AID 555. inhibition, % at 10 µM. actives 0.48% (n = 65,000). purified MK, PK/LDH-coupled NADH absorbance 340 nm;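 active means ranked among the strongest by inhibition in the single 10 µM screen, a fixed top-ranked set picked for dose follow-up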
Fluor 339 460: intrinsic fluorescence of library compounds, ex339/em460 – biochemical, MLSMR library, data from DPM-DC assay, artefact control, profiling panel. compound autofluorescence, ex339/em460 nm, NADH buffer; hits give high values; 1 = no-compound wells, NADH background. fluorescence fold increase at 10 µM. actives 5.5% (n = 65,000). AID 709;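 active means at 10 µM, mean starting fluorescence two-fold or more over control wells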;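 further: signal is the first read of a kinetic run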
The depositor's hits bear a star.

Results for COc1ccc(OC)c(NC(=O)c2c(NC(=O)CNCc3ccco3)sc3c2CCC3)c1 ?
Spn PMK inh: 0; NADH enzymes: 0%; A340 absorber: 1.1; Spn MK inh: 0; Fluor 339 460: 2.3*

Results for CCOc1ccc2[nH]c(=O)c(CN(Cc3ccc(C)cc3)C(=O)N3CCCC3)cc2c1 ?
Spn PMK inh: 11; NADH enzymes: 9%; Spn DPM-DC inh: inactive; A340 absorber: 1; Spn MK inh: 0; Fluor 339 460: 2.6*

What do the screens show for `COC(=O)c1ccc(-c2nc3ccc(C)cc3o2)cc1`?
Spn PMK inh: 17; NADH enzymes: 14%; A340 absorber: 1.1; Spn MK inh: 10; Fluor 339 460: 3.8*

Results for O=c1c2ccccc2nc2n1CCCS2 ?
Spn PMK inh: 1; NADH enzymes: 0%; Spn DPM-DC inh: inactive; A340 absorber: 1.1; Spn MK inh: 0; Fluor 339 460: 1.1

Results for Cc1cc(C)n2nc(NCc3ccccc3)nc2n1 ?
Spn PMK inh: 7; NADH enzymes: 6%; A340 absorber: 1.1; Spn MK inh: 4; Fluor 339 460: 3.6*

Results for COc1cc(CN2CCC(C(=O)NC3CCCC3)CC2)ccc1O ?
Spn PMK inh: 7; NADH enzymes: 3%; A340 absorber: 1; Spn MK inh: 5; Fluor 339 460: 2*

Results for Cc1cc(=O)oc2cc(OCC(=O)N3c4ccccc4CC3C)ccc12 (centres undefined) ?
Spn PMK inh: 14; NADH enzymes: 7%; Spn DPM-DC inh: inactive; A340 absorber: 1.1; Spn MK inh: 0; Fluor 339 460: 1.9

Results for COc1ccc2c(c1)OCC1=C2CCC2(C)C(=O)CC=C12 (centres undefined) ?
Spn PMK inh: 7; NADH enzymes: 7%; A340 absorber: 1.1; Spn MK inh: 6; Fluor 339 460: 3.6*

What do the screens show for `Cc1ccc(/C(O)=C2\C(=O)C(=O)N(CC(C)O)C2c2ccc(N(C)C)cc2)cc1` (centres undefined)?
Spn PMK inh: 6; NADH enzymes: 4%; Spn DPM-DC inh: inactive; A340 absorber: 1.1; Spn MK inh: 7; Fluor 339 460: 0.98

What do the screens show for `CN(C)/C=N/c1c(C#N)cnn1-c1ccccc1`?
Spn PMK inh: 1; NADH enzymes: 0%; Spn DPM-DC inh: inactive; A340 absorber: 1; Spn MK inh: 0; Fluor 339 460: 1.1

What do the screens show for `CCOC(=O)N1CCN(S(=O)(=O)c2cccc3ccc(C)nc23)CC1`?
Spn PMK inh: 0; NADH enzymes: 3%; Spn DPM-DC inh: inactive; A340 absorber: 1.1; Spn MK inh: 8; Fluor 339 460: 1.1

How did Cc1cc2c(c(=O)n1C)C(Cc1ccccc1)C(C#N)=C(N)O2 (centres undefined) do in these assays?
Spn PMK inh: 5; NADH enzymes: 3%; Spn DPM-DC inh: inactive; A340 absorber: 1; Spn MK inh: 4; Fluor 339 460: 1.4

Results for O=C(NCc1ccco1)Nc1ccc(Br)cc1 ?
Spn PMK inh: 14; NADH enzymes: 8%; Spn DPM-DC inh: inactive; A340 absorber: 1; Spn MK inh: 7; Fluor 339 460: 1.1

Results for Cc1cc(C(c2nnnn2Cc2ccccc2)N2CCOCC2)c(C)n1-c1ccc2c(c1)OCO2 (centres undefined) ?
Spn PMK inh: 4; NADH enzymes: 4%; Spn DPM-DC inh: inactive; A340 absorber: 1; Spn MK inh: 7; Fluor 339 460: 1.1

How did CCOC(=O)CSc1nc2c(c(=O)n(C)c(=O)n2C)n1CCCc1ccccc1 do in these assays?
Spn PMK inh: 8; NADH enzymes: 5%; Spn DPM-DC inh: inactive; A340 absorber: 1; Spn MK inh: 7; Fluor 339 460: 1.1

How did CC(Sc1nnc(-c2cc3ccccc3o2)n1-c1ccccc1)C(=O)O (centres undefined) do in these assays?
Spn PMK inh: 3; NADH enzymes: 2%; Spn DPM-DC inh: inactive; A340 absorber: 1; Spn MK inh: 3; Fluor 339 460: 1.1

Results for COCC(=O)Nc1nc2n(n1)C(c1ccc(Cl)cc1)CC(c1ccc(OC)cc1)N2 (centres undefined) ?
Spn PMK inh: 6; NADH enzymes: 12%; Spn DPM-DC inh: inactive; A340 absorber: 0.99; Spn MK inh: 10; Fluor 339 460: 2.5*

What do the screens show for `O=C(C(c1ccccc1)c1ccccc1)N1CCN(Cc2ccncc2)CC1`?
Spn PMK inh: 4; NADH enzymes: 13%; Spn DPM-DC inh: inactive; A340 absorber: 1; Spn MK inh: 34; Fluor 339 460: 1.1

How did COc1cc2c(cc1OC)C(c1ccc3c(c1)OCO3)C1=C(CC(C)(C)CC1=O)N2 (centres undefined) do in these assays?
Spn PMK inh: 17; NADH enzymes: 11%; A340 absorber: 1.1; Spn MK inh: 5; Fluor 339 460: 4.9*

Results for Cc1ccc(OCC(=O)Nc2ccc(O)c(-c3nc4ccccc4o3)c2)cc1 ?
Spn PMK inh: 10; NADH enzymes: 7%; A340 absorber: 1.1; Spn MK inh: 3; Fluor 339 460: 2

What do the screens show for `C=CCn1c(-c2cccs2)nc2ccccc21`?
Spn PMK inh: 6; NADH enzymes: 8%; A340 absorber: 1; Spn MK inh: 10; Fluor 339 460: 3.1*

How did Cc1ccc(-c2nnc3ccc(SCC(=O)N4CCCCC4)nn23)cc1 do in these assays?
Spn PMK inh: 14; NADH enzymes: 7%; Spn DPM-DC inh: inactive; A340 absorber: 0.98; Spn MK inh: 6; Fluor 339 460: 1.2

How did COc1ccc2c(c1)c(=O)oc1cc(OCC(=O)NC3CC3)ccc12 do in these assays?
Spn PMK inh: 4; NADH enzymes: 6%; A340 absorber: 1.1; Spn MK inh: 7; Fluor 339 460: 3.7*

How did CCOc1ccc(CCNC(=O)Cc2nn[nH]n2)cc1OCC do in these assays?
Spn PMK inh: 10; NADH enzymes: 3%; Spn DPM-DC inh: inactive; A340 absorber: 1; Spn MK inh: 0; Fluor 339 460: 1.1

What do the screens show for `Clc1cc(Br)ccc1OCCOCCN1CCOCC1`?
Spn PMK inh: 1; NADH enzymes: 15%; Spn DPM-DC inh: inactive; A340 absorber: 1; Spn MK inh: 44*; Fluor 339 460: 1.1

What do the screens show for `O=C(NCc1cn2ccccc2n1)c1ccccc1`?
Spn PMK inh: 12; NADH enzymes: 21%; Spn DPM-DC inh: inactive; A340 absorber: 0.99; Spn MK inh: 52*; Fluor 339 460: 1

What do the screens show for `COc1ccc(OC)c(-n2c(N)c(C(=O)NCC3CCCO3)c3nc4ccccc4nc32)c1` (centres undefined)?
Spn PMK inh: 0; NADH enzymes: 0%; A340 absorber: 1.1; Spn MK inh: 0; Fluor 339 460: 2.1*

What do the screens show for `COCCNC(=O)c1cc2c(-c3ccccc3F)nn(C)c2s1`?
Spn PMK inh: 13; NADH enzymes: 7%; Spn DPM-DC inh: inactive; A340 absorber: 0.98; Spn MK inh: 12; Fluor 339 460: 2*

Results for CC1(C)CSC(=S)N1S(=O)(=O)c1ccccc1 ?
Spn PMK inh: 14; NADH enzymes: 5%; Spn DPM-DC inh: inactive; A340 absorber: 1; Spn MK inh: 0; Fluor 339 460: 1.1
